Drawing on publication PMC7862700, “An all-to-all approach to the identification of sequence-specific readers for epigenetic DNA modifications on cytosine”, this text covers binding signal for 1 sequence.

What all share (assay): DAPPL (digital affinity profiling via proximity ligation, sequencing); 10 mM Tris-HCl pH 7.5, 50 mM NaCl, 1 mM DTT, 4% glycerol, room temperature, 30 min; GST-TFs on glutathione beads, 16-mer random dsDNA library, 0.1% formaldehyde crosslink after washing; high values mean tight binding
The target of one assay is T1, FEV (Homo sapiens, UniProt Q99581 1-238).
T1 sequence: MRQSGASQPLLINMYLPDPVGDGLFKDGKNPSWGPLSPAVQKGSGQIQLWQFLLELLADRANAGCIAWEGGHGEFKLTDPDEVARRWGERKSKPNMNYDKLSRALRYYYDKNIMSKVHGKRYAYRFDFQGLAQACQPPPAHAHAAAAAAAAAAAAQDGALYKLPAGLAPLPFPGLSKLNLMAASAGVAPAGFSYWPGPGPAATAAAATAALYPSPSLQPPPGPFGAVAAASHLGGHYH
To be noted: protein: recombinant; tags: N-terminal GST; dsDNA, one strand shown. In short, it runs like this: (§1)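 A tag-only sample was pooled with DNA-barcoded human transcription factors that had been expressed in yeast as GST fusions and captured on glutathione beads. The pools were incubated for 30 min at room temperature with 200 nmole of a random double-stranded 16-mer DNA library in Tris/NaCl/DTT/glycerol buffer, then washed, crosslinked with 0.1% formaldehyde, proximity-ligated (BsaI/T4 ligase, 1 h, 37 °C), PCR-amplified and sequenced on an Illumina NextSeq500. Binding signal is each hexamer's read frequency for a factor divided by its frequency for the tag-only sample.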

For another assay, the target named is ETV5 (Homo sapiens, UniProt P41161 1-510). As to conditions: protein: recombinant; tags: N-terminal GST; dsDNA, one strand shown. Summed up:
as §1

The target of a further assay is HSF1 (Homo sapiens, UniProt Q00613 1-529). To be noted: protein: recombinant; tags: N-terminal GST; chain copies: 3; dsDNA, one strand shown. Summed up: as §1
HSF1, sequence (Q00613 whole entry): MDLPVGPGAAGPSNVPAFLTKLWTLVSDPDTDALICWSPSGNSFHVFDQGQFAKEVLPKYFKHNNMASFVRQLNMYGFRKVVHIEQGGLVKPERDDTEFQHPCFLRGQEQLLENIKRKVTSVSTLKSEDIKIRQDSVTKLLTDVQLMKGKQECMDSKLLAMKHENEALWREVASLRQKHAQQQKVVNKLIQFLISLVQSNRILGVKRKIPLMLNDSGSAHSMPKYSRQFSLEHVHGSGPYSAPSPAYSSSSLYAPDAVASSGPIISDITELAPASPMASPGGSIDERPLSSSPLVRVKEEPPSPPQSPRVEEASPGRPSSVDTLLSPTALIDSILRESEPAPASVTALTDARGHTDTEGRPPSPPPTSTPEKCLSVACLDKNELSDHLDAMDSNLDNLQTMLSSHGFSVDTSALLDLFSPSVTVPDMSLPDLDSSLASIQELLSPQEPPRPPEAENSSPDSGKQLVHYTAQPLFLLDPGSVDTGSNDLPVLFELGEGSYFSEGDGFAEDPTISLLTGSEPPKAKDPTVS
For the next assay, the target named is T2, SPIC (Homo sapiens, UniProt Q8N5J4 1-248).
T2 sequence: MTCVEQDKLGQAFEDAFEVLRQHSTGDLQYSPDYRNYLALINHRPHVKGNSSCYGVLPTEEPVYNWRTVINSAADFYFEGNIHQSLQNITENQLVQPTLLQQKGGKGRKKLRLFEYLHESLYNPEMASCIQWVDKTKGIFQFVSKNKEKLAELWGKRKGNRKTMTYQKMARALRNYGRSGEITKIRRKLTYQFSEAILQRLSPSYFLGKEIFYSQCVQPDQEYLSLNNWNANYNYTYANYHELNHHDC
As to conditions: protein: recombinant; tags: N-terminal GST; dsDNA, one strand shown. Summed up:
as §1

A further assay concerns the target ELF4 (Homo sapiens, UniProt Q99607 1-663). To be noted: protein: recombinant; tags: N-terminal GST; dsDNA, one strand shown. In short, it runs like this:
as §1

The next assay deals with T3, ELK4 (Homo sapiens, UniProt P28324-2 1-405).
T3 sequence: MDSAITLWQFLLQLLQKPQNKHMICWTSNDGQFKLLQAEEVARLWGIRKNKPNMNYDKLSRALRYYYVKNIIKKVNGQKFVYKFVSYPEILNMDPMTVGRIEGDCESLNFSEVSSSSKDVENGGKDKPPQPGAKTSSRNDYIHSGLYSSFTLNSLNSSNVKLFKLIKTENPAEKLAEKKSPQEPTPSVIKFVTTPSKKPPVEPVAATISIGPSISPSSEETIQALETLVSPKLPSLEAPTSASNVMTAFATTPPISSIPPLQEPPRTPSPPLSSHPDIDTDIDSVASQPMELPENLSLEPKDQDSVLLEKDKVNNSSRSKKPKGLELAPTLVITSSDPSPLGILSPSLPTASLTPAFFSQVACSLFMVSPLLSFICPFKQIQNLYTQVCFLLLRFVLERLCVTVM
As to conditions: protein: recombinant; tags: N-terminal GST; dsDNA, one strand shown. In short, it runs like this: as §1

In another assay the target is T4, ETV2 (Homo sapiens, UniProt O00321 1-342).
T4 sequence: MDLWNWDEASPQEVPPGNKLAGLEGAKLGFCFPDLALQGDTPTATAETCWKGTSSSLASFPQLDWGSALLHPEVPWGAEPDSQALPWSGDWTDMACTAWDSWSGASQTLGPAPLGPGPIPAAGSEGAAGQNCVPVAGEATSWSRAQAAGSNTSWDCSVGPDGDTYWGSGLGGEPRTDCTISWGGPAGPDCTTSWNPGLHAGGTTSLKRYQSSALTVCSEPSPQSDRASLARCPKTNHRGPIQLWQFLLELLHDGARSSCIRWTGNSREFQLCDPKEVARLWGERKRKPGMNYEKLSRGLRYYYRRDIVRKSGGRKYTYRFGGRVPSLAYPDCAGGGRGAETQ
To be noted: protein: recombinant; tags: N-terminal GST; dsDNA, one strand shown. In short, it runs like this:
as §1

For a further assay, the target named is T5, ELF3 (Homo sapiens, UniProt P78545 1-371).
T5 sequence: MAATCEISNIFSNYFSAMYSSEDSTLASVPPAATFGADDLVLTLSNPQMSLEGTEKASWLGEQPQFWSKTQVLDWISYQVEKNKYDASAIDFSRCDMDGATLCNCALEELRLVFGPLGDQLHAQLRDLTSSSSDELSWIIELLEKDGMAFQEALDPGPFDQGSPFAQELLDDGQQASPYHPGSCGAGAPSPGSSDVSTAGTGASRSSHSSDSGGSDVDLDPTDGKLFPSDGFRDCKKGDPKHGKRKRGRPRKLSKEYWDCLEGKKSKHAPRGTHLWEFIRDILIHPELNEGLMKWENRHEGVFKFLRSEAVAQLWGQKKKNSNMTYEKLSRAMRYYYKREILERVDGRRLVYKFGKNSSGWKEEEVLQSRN
To be noted: protein: recombinant; tags: N-terminal GST; dsDNA, one strand shown. Summed up: as §1

A further assay deals with CRX (Homo sapiens, UniProt O43186 1-299). To be noted: protein: recombinant; tags: N-terminal GST; dsDNA, one strand shown. In short, it runs like this: as §1
CRX, sequence (O43186 whole entry): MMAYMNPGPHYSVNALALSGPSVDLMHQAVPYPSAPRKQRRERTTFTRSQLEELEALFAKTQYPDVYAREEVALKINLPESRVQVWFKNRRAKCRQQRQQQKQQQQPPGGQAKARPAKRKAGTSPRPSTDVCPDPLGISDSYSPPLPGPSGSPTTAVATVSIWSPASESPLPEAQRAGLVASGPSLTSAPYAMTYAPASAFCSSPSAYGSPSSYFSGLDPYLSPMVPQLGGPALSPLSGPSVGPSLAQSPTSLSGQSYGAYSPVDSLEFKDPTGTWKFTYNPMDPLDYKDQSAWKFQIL
A further assay concerns the target ETV1 (Homo sapiens, UniProt P50549 1-477). As to conditions: protein: recombinant; tags: N-terminal GST; dsDNA, one strand shown. Summed up:
as §1

The next assay concerns the target T6, ERF (Homo sapiens, UniProt P50548 1-548).
T6 sequence: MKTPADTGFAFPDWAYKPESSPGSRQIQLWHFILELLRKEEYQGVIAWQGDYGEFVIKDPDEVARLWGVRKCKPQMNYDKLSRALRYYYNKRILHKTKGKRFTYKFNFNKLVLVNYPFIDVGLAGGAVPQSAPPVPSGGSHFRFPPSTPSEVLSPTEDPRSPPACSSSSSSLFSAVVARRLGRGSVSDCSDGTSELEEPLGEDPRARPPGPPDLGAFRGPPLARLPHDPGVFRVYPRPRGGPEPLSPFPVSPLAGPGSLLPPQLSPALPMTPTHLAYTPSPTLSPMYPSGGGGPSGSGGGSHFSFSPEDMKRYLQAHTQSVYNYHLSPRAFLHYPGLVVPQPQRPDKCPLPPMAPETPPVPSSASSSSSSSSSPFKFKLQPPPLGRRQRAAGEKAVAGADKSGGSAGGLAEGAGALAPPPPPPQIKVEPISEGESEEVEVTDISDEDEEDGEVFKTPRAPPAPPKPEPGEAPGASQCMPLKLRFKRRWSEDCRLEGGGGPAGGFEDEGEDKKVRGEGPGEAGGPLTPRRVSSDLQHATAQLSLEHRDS
To be noted: protein: recombinant; tags: N-terminal GST; dsDNA, one strand shown. Summed up: as §1

The next assay concerns the target T7, ETV3L (Homo sapiens, UniProt Q6ZN32 1-361).
T7 sequence: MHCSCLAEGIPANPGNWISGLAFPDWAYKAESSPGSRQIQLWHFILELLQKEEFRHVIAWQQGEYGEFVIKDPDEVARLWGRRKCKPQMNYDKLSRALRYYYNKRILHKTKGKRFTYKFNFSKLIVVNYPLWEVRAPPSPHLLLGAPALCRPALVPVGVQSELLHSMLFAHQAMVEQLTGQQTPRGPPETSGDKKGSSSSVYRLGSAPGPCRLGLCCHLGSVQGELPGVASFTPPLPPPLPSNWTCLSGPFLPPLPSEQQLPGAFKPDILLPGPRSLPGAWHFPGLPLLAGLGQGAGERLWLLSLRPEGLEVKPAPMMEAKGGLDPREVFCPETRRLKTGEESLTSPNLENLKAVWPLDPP
To be noted: protein: recombinant; tags: N-terminal GST; dsDNA, one strand shown. In short, it runs like this: as §1

Another assay deals with T8, ETS2 (Homo sapiens, UniProt P15036 1-469).
T8 sequence: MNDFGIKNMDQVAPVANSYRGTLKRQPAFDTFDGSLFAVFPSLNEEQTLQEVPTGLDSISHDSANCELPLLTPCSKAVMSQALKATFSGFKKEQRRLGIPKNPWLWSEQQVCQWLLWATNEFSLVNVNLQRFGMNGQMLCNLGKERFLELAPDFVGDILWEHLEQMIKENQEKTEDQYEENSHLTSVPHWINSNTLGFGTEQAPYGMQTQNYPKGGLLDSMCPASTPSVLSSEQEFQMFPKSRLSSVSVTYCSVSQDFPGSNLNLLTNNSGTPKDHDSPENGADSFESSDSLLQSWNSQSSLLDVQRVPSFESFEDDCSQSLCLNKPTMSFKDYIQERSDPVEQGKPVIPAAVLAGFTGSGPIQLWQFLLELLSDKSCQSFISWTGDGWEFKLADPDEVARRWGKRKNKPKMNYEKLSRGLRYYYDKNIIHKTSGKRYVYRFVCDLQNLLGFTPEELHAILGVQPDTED
As to conditions: protein: recombinant; tags: N-terminal GST; dsDNA, one strand shown. In short, it runs like this:
as §1

The target in a further assay is T9, SPDEF (Homo sapiens, UniProt O95238 1-335).
T9 sequence: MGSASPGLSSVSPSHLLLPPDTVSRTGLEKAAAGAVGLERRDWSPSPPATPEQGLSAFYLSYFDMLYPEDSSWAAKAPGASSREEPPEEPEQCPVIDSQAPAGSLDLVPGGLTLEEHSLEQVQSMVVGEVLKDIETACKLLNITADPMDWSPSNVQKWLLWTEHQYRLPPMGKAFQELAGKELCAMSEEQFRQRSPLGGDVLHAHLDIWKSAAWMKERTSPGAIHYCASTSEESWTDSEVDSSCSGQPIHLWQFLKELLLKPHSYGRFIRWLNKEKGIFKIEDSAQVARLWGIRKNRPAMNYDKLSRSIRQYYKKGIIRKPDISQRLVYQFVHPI
As to conditions: protein: recombinant; tags: N-terminal GST; dsDNA, one strand shown. In short, it runs like this:
as §1

Another assay deals with T10, ETV7 (Homo sapiens, UniProt Q9Y603 1-341).
T10 sequence: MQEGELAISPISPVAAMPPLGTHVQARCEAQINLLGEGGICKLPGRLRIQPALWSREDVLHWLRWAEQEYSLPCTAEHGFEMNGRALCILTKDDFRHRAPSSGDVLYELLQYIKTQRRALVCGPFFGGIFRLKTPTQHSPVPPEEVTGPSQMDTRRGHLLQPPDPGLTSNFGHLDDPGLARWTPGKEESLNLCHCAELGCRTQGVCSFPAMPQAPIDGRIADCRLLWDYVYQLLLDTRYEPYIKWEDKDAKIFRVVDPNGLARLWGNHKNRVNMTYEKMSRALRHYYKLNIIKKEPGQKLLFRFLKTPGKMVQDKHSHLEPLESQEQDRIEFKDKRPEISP
To be noted: protein: recombinant; tags: N-terminal GST; dsDNA, one strand shown. Summed up: as §1

For the next assay, the target named is T11, ELF5 (Homo sapiens, UniProt Q9UKW6-2 1-255).
T11 sequence: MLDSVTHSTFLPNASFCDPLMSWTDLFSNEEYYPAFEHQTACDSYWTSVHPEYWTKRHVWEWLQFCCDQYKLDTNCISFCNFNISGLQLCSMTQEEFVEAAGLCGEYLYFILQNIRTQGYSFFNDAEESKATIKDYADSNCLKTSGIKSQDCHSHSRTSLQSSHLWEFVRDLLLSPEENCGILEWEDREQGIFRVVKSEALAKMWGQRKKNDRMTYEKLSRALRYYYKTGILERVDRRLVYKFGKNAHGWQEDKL
To be noted: protein: recombinant; tags: N-terminal GST; dsDNA, one strand shown. Summed up:
as §1

The target in another assay is T12, ETV3 (Homo sapiens, UniProt P41162-2 1-143).
T12 sequence: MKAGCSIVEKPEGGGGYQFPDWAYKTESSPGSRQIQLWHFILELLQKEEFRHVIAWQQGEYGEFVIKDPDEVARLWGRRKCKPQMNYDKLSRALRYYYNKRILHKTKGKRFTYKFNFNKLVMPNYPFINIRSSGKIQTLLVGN
To be noted: protein: recombinant; tags: N-terminal GST; dsDNA, one strand shown. In short, it runs like this: as §1

In the next assay the target is ETV6 (Homo sapiens, UniProt P41212 1-452). To be noted: protein: recombinant; tags: N-terminal GST; dsDNA, one strand shown. Summed up:
as §1

ETV1, sequence (P50549 whole entry): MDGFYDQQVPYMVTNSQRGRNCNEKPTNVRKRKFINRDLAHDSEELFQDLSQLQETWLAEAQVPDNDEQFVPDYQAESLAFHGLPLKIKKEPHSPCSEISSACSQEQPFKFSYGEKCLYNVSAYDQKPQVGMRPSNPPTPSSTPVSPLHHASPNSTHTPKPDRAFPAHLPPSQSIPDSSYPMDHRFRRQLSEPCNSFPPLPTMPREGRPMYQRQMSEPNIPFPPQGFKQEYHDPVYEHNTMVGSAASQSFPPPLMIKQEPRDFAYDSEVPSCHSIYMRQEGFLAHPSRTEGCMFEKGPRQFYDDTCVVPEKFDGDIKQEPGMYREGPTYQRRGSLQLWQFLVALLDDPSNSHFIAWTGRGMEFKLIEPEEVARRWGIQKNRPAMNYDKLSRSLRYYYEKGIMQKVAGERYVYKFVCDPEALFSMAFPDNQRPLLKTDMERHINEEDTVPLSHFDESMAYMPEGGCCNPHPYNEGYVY
ETV6, sequence (P41212 whole entry): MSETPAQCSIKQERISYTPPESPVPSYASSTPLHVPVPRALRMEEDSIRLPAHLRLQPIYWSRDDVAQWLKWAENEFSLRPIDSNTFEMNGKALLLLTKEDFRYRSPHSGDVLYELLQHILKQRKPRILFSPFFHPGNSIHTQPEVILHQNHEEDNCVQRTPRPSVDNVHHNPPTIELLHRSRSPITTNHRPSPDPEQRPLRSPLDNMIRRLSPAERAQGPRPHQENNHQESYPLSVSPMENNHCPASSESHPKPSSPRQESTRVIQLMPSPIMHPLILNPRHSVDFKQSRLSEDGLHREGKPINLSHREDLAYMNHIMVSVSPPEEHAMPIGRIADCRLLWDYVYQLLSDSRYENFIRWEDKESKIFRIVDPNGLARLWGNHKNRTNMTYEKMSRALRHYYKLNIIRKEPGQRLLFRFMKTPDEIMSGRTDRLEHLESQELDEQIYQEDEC
ELF4, sequence (Q99607 whole entry): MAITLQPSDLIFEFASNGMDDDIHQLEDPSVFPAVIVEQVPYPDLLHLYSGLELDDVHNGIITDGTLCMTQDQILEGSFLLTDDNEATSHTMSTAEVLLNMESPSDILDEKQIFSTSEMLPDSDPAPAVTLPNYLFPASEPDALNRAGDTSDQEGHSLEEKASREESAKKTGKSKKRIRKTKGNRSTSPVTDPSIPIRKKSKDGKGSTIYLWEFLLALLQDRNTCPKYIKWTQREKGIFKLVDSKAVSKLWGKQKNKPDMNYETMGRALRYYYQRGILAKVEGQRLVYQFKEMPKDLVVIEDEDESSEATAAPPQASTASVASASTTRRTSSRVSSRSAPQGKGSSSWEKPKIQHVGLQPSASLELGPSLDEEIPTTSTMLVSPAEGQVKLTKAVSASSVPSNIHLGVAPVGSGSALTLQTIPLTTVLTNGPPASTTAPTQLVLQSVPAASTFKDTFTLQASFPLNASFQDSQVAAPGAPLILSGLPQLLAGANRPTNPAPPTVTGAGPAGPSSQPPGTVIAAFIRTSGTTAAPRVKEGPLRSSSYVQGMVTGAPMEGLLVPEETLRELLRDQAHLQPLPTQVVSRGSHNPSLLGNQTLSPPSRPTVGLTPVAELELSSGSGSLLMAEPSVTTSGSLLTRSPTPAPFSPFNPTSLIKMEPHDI
ETV5, sequence (P41161 whole entry): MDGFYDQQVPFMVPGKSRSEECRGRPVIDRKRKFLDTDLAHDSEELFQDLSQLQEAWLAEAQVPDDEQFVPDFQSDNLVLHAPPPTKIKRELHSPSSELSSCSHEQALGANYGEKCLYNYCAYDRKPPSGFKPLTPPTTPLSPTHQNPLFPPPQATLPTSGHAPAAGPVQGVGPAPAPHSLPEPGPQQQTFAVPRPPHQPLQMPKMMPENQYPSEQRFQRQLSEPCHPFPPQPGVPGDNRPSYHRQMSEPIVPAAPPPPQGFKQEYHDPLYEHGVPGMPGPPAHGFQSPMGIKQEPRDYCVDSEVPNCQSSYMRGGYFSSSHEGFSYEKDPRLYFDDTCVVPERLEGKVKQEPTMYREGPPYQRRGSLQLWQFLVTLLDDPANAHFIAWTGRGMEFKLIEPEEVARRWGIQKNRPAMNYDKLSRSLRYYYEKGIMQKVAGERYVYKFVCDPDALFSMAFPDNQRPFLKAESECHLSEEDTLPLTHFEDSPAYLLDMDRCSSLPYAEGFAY

Consider AAAAAG, for which the binding signal with FEV is 1.2 fold enrichment (6-mer frequency, TF over GST control); in the assay with ETV5, 1.3 fold enrichment (6-mer frequency, TF over GST control); with HSF1, 1.34 fold enrichment (6-mer frequency, TF over GST control); with SPIC, 1.13 fold enrichment (6-mer frequency, TF over GST control); with ELF4, 1.26 fold enrichment (6-mer frequency, TF over GST control); in the assay with ELK4 it was 1.32 fold enrichment (6-mer frequency, TF over GST control). The binding signal is 1.08 fold enrichment (6-mer frequency, TF over GST control) with ETV2; 1.28 fold enrichment (6-mer frequency, TF over GST control) in the assay with ELF3; 1.2 fold enrichment (6-mer frequency, TF over GST control) with CRX; 1.26 fold enrichment (6-mer frequency, TF over GST control) with ETV1; 1.22 fold enrichment (6-mer frequency, TF over GST control) in the assay with ERF; 1.26 fold enrichment (6-mer frequency, TF over GST control) in the assay with ETV3L. Besides, the binding signal was 1.23 fold enrichment (6-mer frequency, TF over GST control) with ETS2; 1.18 fold enrichment (6-mer frequency, TF over GST control) with SPDEF; 1.32 fold enrichment (6-mer frequency, TF over GST control) in the assay with ETV7; 1.24 fold enrichment (6-mer frequency, TF over GST control) with ELF5; 1.23 fold enrichment (6-mer frequency, TF over GST control) in the assay with ETV3; 1.21 fold enrichment (6-mer frequency, TF over GST control) with ETV6.
